# From PubChem BioAssay (NCI)
# “And” between values parts separate entries of the source, which are not always exact repeats. Identical values can stand only once. The panel holds about 83,000 compounds, 20% with a hit somewhere; the sample as a whole holds those more often.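 In brief: 96-well plates, 48 h treatment, single concentration, percent growth endpoint.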 Values without a mark were called inactive. The source made the active and inactive calls. Rule for the calls: active = growth percent below 10; inactive = the rest.
# Test system: MDA-MB-468 breast
# Experiment: NCI-60 one-dose screen, 48 h (100 = growth as untreated, 0 = no growth, -100 = all killed)
# Settings: 10 µM unless noted
row,Structure (SMILES),growth
1,C#C[C@]1(O)CC[C@H]2[C@@H]3CC=C4c5sc(N6CCN(C)CC6)nc5CC[C@]4(C)[C@H]3CC[C@@]21C,47.6%
2,Cc1ccc(/C=C/c2c(C(=O)/C=C/c3ccccc3)c(C)nc3ccccc23)cc1,38.1%
3,COc1ccc(CN2C(=O)/C(=C\C(=O)c3ccc(OCCN4CCCCC4)cc3)c3ccccc32)cc1,53.3%
4,CC(C)/C(=N/O)c1ccccc1,105%
5,O=C(NO)c1ccc(CNc2cccc3nc(C4CC4)n(-c4ccccc4)c(=O)c23)cc1,22.3%
6,CC(=N\N=C(N)N)/C(=N/N=C(N)N)c1ccccc1,39.6%
7,COc1ccc(C2Nc3ncnc(N)c3N=C3c4ccccc4C(=O)C32)cc1 (centres undefined),86.1%
8,CC1(C)CC[C@]23CC[C@]4(C)[C@H](CC[C@@H]5[C@@]6(C)CC[C@H](N)C(C)(C)[C@@H]6CC[C@]54C)[C@H]2[C@H]1OC3,0.703% (active)
9,Cc1nn2c(-c3nc4ccc(Cl)cc4[nH]3)c(-c3ccc(F)cc3)nc2s1,102%
10,COc1ccc(-c2nsc3c2NC(=O)CC3c2ccc(Cl)cc2)cc1 (centres undefined),58.7%
11,C=C1C(=O)O[C@H]2[C@H]1CC/C(COC(=O)NCc1ccccc1OC)=C\CC[C@@]1(C)O[C@@H]21,42.2%
12,Cc1cc(/C=C2\SC(=Nc3ccccc3)N(C3CCCC3)C2=O)c(C)n1-c1ccc(Cl)cc1,-84.2% (active)
13,Cc1oc2nc[nH]c(=O)c2c1C(=O)/C=C/c1ccc(Cl)cc1,10.6%
14,N#Cc1c(-c2cccs2)cc(-c2cccnc2)[nH]c1=O,101%
15,O=C(CN(C1CCCCC1)C1CCCCC1)Nc1ccc(S(=O)(=O)c2ccc(NC(=O)CN(C3CCCCC3)C3CCCCC3)cc2)cc1,-55.1% (active)
16,Cc1cc2c(cc1C)[n+](Cc1ccc3ccccc3c1)cn2Cc1ccc2ccccc2c1,-76.4% (active)
17,O=C1NC(=O)/C(=C/c2ccc3nccc(-c4ccncc4)c3c2)S1,-49.2% (active)
18,O=C(Oc1ccc2ccc(=O)oc2c1)c1ccc(Cl)cc1,115%
19,Cc1cccc(Cc2cnc(NC(=O)CCc3ccc(C)o3)s2)c1,5% (active)
20,CC1(C)CC(=O)NC1=O,100%
21,Cc1ccc(C(=O)C(Br)C(Br)c2ccccc2)cc1 (centres undefined),42.8%
22,O=C(O)COc1ccc(Cl)cc1C1CCCCC1,97.6%
23,COc1cc2ncnc(Nc3ccc(S(=O)(=O)Nc4nccs4)cc3)c2cc1OCCCN1CCOCC1,107%
24,COc1cc(/C=N\NC(=O)c2ccc3nc(-c4ccc(Br)cc4)[nH]c3c2)cc(OC)c1OC,37.2%
25,CC(=O)O[C@H]1C[C@@]2(C)[C@@H](C[C@@H](O)[C@H]3[C@@]4(C)CC[C@H](N5CCCC5)[C@@H](C)[C@@H]4CC[C@@]32C)/C1=C(\CCC=C(C)C)C(=O)O,94.6%
26,CCN1CCN(CCCN(C[C@H]2Cc3ccccc3CN2)[C@H]2CCCc3cccnc32)CC1,87.1%
27,COc1cc(NCC(C)(O)CN(CC(C)C)CC(C)C)c2nc(C)ccc2c1 (centres undefined),-11.4% (active)

row,Structure (SMILES),growth
1,Oc1[nH]c2ccccc2c1/C=c1/cc2c(c(-c3ccc(F)cc3)n1)=Nc1ccccc1-2,-60.8% (active)
2,C[C@@H]1OCC2(CCN(c3cnc(C(=O)Nc4cc(F)cc5cccnc45)cn3)CC2)[C@@H]1N,1.07% (active)
3,O=C(NNc1nccc(Nc2ccc(S(=O)(=O)Nc3ccncc3)cc2)n1)c1ccccc1,116%
4,O=C(O)c1ccc(N=CC(=O)c2ccc(-c3ccccc3)cc2)cc1,83.5%
5,C#C[C@@]1(O)[C@@H](CO)O[C@@H](n2ccc3c(N)ncnc32)[C@@H]1O,-45.3% (active)
6,COc1ccc([C@H]2c3[nH]c4ccccc4c3C[C@@H]3C(=O)N(C4CCN(Cc5ccccc5)CC4)CC(=O)N23)c(OC)c1,63.4%
7,COC(=O)[C@H](Cc1cn(C)cn1)NC(=O)[C@H](CC(=O)OCc1ccccc1)NC(=O)Nc1cc(C(F)(F)F)cc(C(F)(F)F)c1,-74.2% [100 µM] (active)
8,CN1CCN(Cc2ccc(NC(=O)c3cncc(C#Cc4cnc5ccc(OCCCS(C)(=O)=O)nn45)c3)cc2C(F)(F)F)CC1,-61.6% (active)
9,COc1cc2c3c(n(C4CCN(C)CC4)c(=O)c2cc1OC)-c1cc2c(cc1C3=O)OCO2,31.6%
10,CC(O)CCNC(c1ccccc1)C(O)c1ccccc1 (centres undefined),116%
11,COc1cc2c(cc1-c1c(C)noc1C)ncc1nc(C3CCCC3)n([C@H](C)COC(F)F)c12,32.7%
12,O=C(c1ccccc1)c1ccc(Oc2ccc([N+](=O)[O-])cc2[N+](=O)[O-])cc1,5.3% (active)
13,CC(C)CC1NC(=O)C(CCCN)NC(=O)C(C(C)C)NC(=O)C2CCCN2C(=O)C(Cc2ccccc2)NC(=O)C(CC(C)C)NC(=O)C(CCCN)NC(=O)C(C(C)C)NC(=O)C2CCCN2C(=O)C(Cc2ccccc2)NC1=O (centres undefined),-78.1% (active)
14,CCn1cc(C(=O)O)c(=O)c2cc(F)c(N3CCN(CC(=O)Nc4ccc(/C(C)=N/OC)cc4)CC3)cc21,102%
15,COc1ccc(CCNC(=O)COc2cc3c(Nc4ccc(F)c(Cl)c4)ncnc3cc2OC)cc1OC,-10.1% (active)
16,COc1ccc(S(=O)(=O)n2cc(C(=O)C(=O)Nc3ccncc3)c3ccccc32)cc1F,17.9%
17,O=C(Oc1ccc2c(c1)sc1nc(-c3ccccc3)[nH]c(=O)c12)C(F)(F)F,37.9%
18,CCOC(=O)N/N=C\C(C)=N\NC(=O)OCC,114%
19,C=CCNC(=S)NNc1ccc([N+](=O)[O-])cn1,98.7%
20,COc1ccc(-n2cnc3cc(C(=O)N4CCCCC4)ccc32)cc1,103%
21,CC(=O)Oc1ccccc1C(=O)/C=C/c1cccc([N+](=O)[O-])c1,61.2%
22,COc1ccc(/C=N/NC(=O)COCC(=O)N/N=C/c2ccc(OC)cc2)cc1,100%
23,COc1ccc(C2CC(n3ccnc3)c3cc(OC)c(OC)c(OC)c32)cc1O (centres undefined),78.6%
24,CCCCCCCCc1cc[n+](CC(=O)c2ccc(Br)cc2)cc1,-87% (active)
25,O=C(COc1ccc(C2SCC(=O)N2c2ccccc2)cc1)c1ccccc1 (centres undefined),85.3%
26,COc1ccc(-c2cc(-c3ccc(Cl)cc3)nc(NCCCCNc3ccnc4cc(Cl)ccc34)n2)cc1,75.1%
27,Cc1ccc2oc(=O)cc(-c3nc4ccc([N+](=O)[O-])cc4[nH]3)c2c1,29%

row,Structure (SMILES),growth
1,COC(=O)/C=C1/SC(=NCc2ccccc2)N(CCc2c[nH]c3ccccc23)C1=O,81.1%
2,COc1ccc(-c2cc(-c3ccc(OC)cc3)nc(NCCCNc3ccnc4cc(Cl)ccc34)n2)cc1,74.8%
3,O=C(Nc1ccc(Oc2cccc(Cl)c2)c(Cl)c1)c1cnccn1,0.426% (active)
4,Cn1cnc2nc[nH]c2c1=S,107%
5,Cc1[c-]onc1C.Cc1[c-]onc1C.[Ag].[Ag].[NH-]S(=O)(=O)c1ccc(N=Nc2cc(N=Nc3ccc(S([NH-])(=O)=O)cc3)c3c(NC(=O)C(Cl)Cl)cccc3c2OC(=O)C(Cl)Cl)cc1,53.9%
6,COc1ccc2c(CCCC(c3ccccc3)c3ccccc3)c3[n+](cc2c1OC)CCc1cc2c(cc1-3)OCO2,-73% (active)
7,CC(C)N=C1CCCC1C(=S)SSC(=S)C1CCCC1=NC(C)C (centres undefined),63.6%
8,O=C1C(Cl)=C(NCCN2CCOCC2)C(=O)c2ncccc21,-74.1% (active)
9,O=S(=O)(Nc1ccc(-c2nc(-c3cccc(OCCN4CCOCC4)c3)c(-c3ccnc(Br)c3)[nH]2)cc1)c1ccccc1,1.46% (active)
10,Cc1cccc(/C=N/n2c(-c3ccc(Cl)cc3)nc3c(Br)cc(Br)cc3c2=O)c1,46.7%
11,O=c1[nH]nc(-c2ccccc2)c2sc3ncc(-c4ccc(Br)cc4)n3c12,13.7%
12,COc1cccc(-n2cc(-c3nc(Nc4cc(C)[nH]n4)c4ccccc4n3)nn2)c1,48.1%
13,COc1ccc(-c2ccccc2)cc1C(=O)c1ccc(-c2ccccc2)cc1,64.6%
14,COc1ccc2c(c1)OC1=C(C(=O)OC1)C2c1cc(OC)c2c(c1)OCCO2 (centres undefined),1.92% (active)
15,COc1ccc(-c2c(C(N)=O)c(N)n(Cc3nc4ccccc4[nH]3)c(=O)c2C#N)c(OC)c1,99.2%
16,O=[P@@]1(c2ccccc2)O[C@H](COCc2ccccc2)[C@@H](OCc2ccccc2)[C@H](OCc2ccccc2)[C@H]1O,21.3%
17,Nc1ccccc1NC(=O)c1ccc(NC(=O)C/C=C/c2cccnc2)cc1,-7.27% (active)
18,c1ccc2cc(Cn3c(-c4cccc5ccccc45)[n+](Cc4ccc5ccccc5c4)c4c5ccccc5c5ccccc5c43)ccc2c1,-71.4% (active)
19,O=C1Nc2ccc(F)cc2/C1=C/c1nc(-c2ccc(F)cc2)n2ccccc12,113%
20,CC(=O)Nc1nccs1,107%
21,O=c1ccccc(-c2ccc(Br)cc2)c1O,12.3%
22,COc1ccc(/C=C(/c2ccccc2)[N+](=O)[O-])cc1,-77.6% (active)
23,COc1cc2c(c(OC)c1OC)CCC(c1cccc(NC(=O)c3ccc(Br)cc3)c1)O2 (centres undefined),35.8%
24,CC(C)(C(=O)c1cccnc1)c1cccnc1,96.4% and 96.1%
25,Cc1cc(-c2nnc(/C=C/c3ccc4c(c3)OCO4)o2)n[nH]1,54%
